Reference: the supplement of paper PMC3898565
Values joined by “and” are separate entries in the source; they are usually repeats but may differ in a detail not shown here. Equal entries are not always repeated. Structures can show the parent of a compound that is named as a salt. ± gives the uncertainty stated by the source.

Tested on: U87
Assay: cell viability relative to vehicle control; higher = less growth inhibition (less active)
Settings: 10 µM; 72 h
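Further: viable cell number estimated from Alamar Blue fluorescence read at 560/90, part of a single-dose primary screen of an FDA-approved drug library.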

| Structure (SMILES) | cell viability |
| --- | --- |
| OCc1cccnc1 | 108 ± 1.5% |
| CC1CNc2c(cccc2S(=O)(=O)N[C@@H](CCCNC(=N)N)C(=O)N2CC[C@@H](C)C[C@@H]2C(=O)O)C1 (some centres undefined) | 105 ± 2.8% |
| COc1ccc2[nH]c([S+]([O-])Cc3ncc(C)c(OC)c3C)nc2c1 (centres undefined) | 105% and 106% |
| O=C1[C@H]2CCCC[C@H]2C(=O)N1CCCCN1CCN(c2nsc3ccccc23)CC1 | 102 ± 2.2% |
| CNCCCC12CCC(c3ccccc31)c1ccccc12 [Maprotilline HCl] | 102 ± 1.5% |
| CCCN[C@H]1CCc2nc(N)sc2C1 | 105 ± 1.9% |
| O=c1n(CCCN2CCN(c3cccc(Cl)c3)CC2)nc2ccccn12 | 101 ± 1.3% |
| CC(C)c1ccc2oc3nc(N)c(C(=O)O)cc3c(=O)c2c1 | 107 ± 1.8% |
| CCc1nn(CCCN2CCN(c3cccc(Cl)c3)CC2)c(=O)n1CCOc1ccccc1 [Nefazodone] | 100.5 ± 0.27% |
| C/C=C1\[C@H]2C=C(C)C[C@]1(N)c1ccc(=O)[nH]c1C2 | 106.5 ± 0.73% |
| CN1CCC(=C2c3ccccc3C=Cc3ccccc32)CC1 [Cyproheptadine] | 103.33 ± 0.068% |
| CCc1oc2ccccc2c1C(=O)c1cc(Br)c(O)c(Br)c1 | 107.7 ± 0.81% |
| CCC(=O)O[C@]1(C(=O)SCF)[C@H](C)C[C@H]2[C@@H]3C[C@H](F)C4=CC(=O)C=C[C@]4(C)[C@@]3(F)[C@@H](O)C[C@@]21C | 105 ± 2.2% |
| N[C@@H](C(=O)N[C@@H]1C(=O)N2C(C(=O)O)=C(Cl)CS[C@H]12)c1ccccc1 | 104 ± 1.2% |
| CCOc1cc(N)c(Cl)cc1C(=O)NCC1CN(Cc2ccc(F)cc2)CCO1 (centres undefined) | 108 ± 1.4% |
| COc1ccc(-c2cc(=O)c3c(OC)c(OC)c(OC)c(OC)c3o2)cc1OC [Nobiletin] | 104.9 ± 0.98% |
| C[C@]12C=CC(=O)C=C1CC[C@@H]1[C@@H]2[C@@H](O)C[C@@]2(C)[C@H]1CC[C@]2(O)C(=O)COC(=O)CCC(=O)O | 104 ± 0.49% |
| Nc1nc(O)c2ncn(CCC(CO)CO)c2n1 | 103 ± 2.2% |
| CCCCCCCCCCC[C@@H](C[C@@H]1OC(=O)[C@H]1CCCCCC)OC(=O)[C@H](CC(C)C)NC=O | 103 ± 3.9% |
| CN(C)CC/C=C1/c2ccccc2COc2ccc(CC(=O)O)cc21 | 95.88 ± 0.86% |

| Structure (SMILES) | cell viability |
| --- | --- |
| COCc1c(C(C)C)nc(C(C)C)c(/C=C/[C@@H](O)C[C@@H](O)CC(=O)O)c1-c1ccc(F)cc1 | 14.2 ± 3% |
| O=C1CC[C@@H](C(=O)N2CSC[C@H]2C(=O)O)N1 | 99.4 ± 1.6% |
| CC[C@H](C)C(=O)O[C@H]1CCC=C2C=C[C@H](C)[C@H](CC[C@@H]3C[C@@H](O)CC(=O)O3)[C@H]21 [mevastatin] | 89.1 ± 3.1% |
| CN(CCO)CC(O)Cn1cnc2c1c(=O)n(C)c(=O)n2C (centres undefined) | 104.3 ± 0.69% |
| COc1ccc2cc([C@H](C)C(=O)O)ccc2c1 | 106 ± 1.4% |
| Cc1ncc([N+](=O)[O-])n1CC(O)CCl (centres undefined) | 91.08 ± 0.44% |
| CC(=O)CCCCn1c(=O)c2c(ncn2C)n(C)c1=O [Pentoxifylline] | 101.9 ± 0.75% |
| CN1CCC(=C2c3ccccc3CCc3sccc32)CC1 [Pizotyline] | 94.7 ± 13% |
| O=c1cnn([C@@H]2O[C@H](CO)[C@@H](O)[C@H]2O)c(=O)[nH]1 | 94.8 ± 1.9% |
| CN(C)CCN(Cc1ccccc1)c1ccccn1 | 96.4 ± 2.6% |
| CC(=O)OCC(=O)NCCCOc1cccc(CN2CCCCC2)c1 | 102 ± 1.4% |
| C[C@H]1C[C@H]2[C@@H]3CCC4=CC(=O)C=C[C@]4(C)[C@@]3(Cl)[C@@H](O)C[C@]2(C)[C@@]1(O)C(=O)CO [Beclomethasone] | 106 ± 1.5% |
| Cc1cccc(C)c1NC(=O)C(C)N (centres undefined) | 104 ± 2.3% |
| CC(C(=O)O)c1ccc(CC2CCCC2=O)cc1 (centres undefined) | 99.3 ± 2.7% |
| Nc1ncnc2c1ncn2[C@@H]1O[C@H](CO)C[C@@H]1O [3'-deoxydenosine] | 100.2 ± 0.64% |
| COC1=C(OC)C(=O)C(CCCCCCCCCCO)=C(C)C1=O | 93.41 ± 0.38% |
| CCCc1c(OCCCCc2nnn[nH]2)ccc(C(C)=O)c1O | 104 ± 1.5% |
| CCCN1CCCC[C@H]1C(=O)Nc1c(C)cccc1C | 107 ± 1.1% |
| CCCCCCNC(=O)n1cc(F)c(=O)[nH]c1=O | 55.1 ± 2.6% |
